# Laboratory results taken from PubChem BioAssay.
# Records with an inconclusive call do not appear. Activity calls are given as the source filed them.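 How the source made its calls, unless noted: active means normalized viability below 100% at a tested concentration; inactive means the rest.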
# What was measured:
# [1] = growth inhibition of DIPG glioma cells, dose response, cell-based, SU-DIPG-XVII, MIPE5.0, CellTiter-Glo, qHTS (AID 1347060; cut-off not given, nearly all actives have AC50 up to about 26 µM); conditions: SU-DIPG-XVII viability, CellTiter-Glo ATP luminescence
# [2] = viability loss in pontine glioma line – cell-based, SU-DIPG-XXV, MIPE5.0, CellTiter-Glo, qHTS, dose response (AID 1347065; cut-off not given, nearly all actives have AC50 up to about 26 µM;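 further: cells exposed to compound for 48 hours before ATP readout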); conditions: CellTiter-Glo ATP luminescence
# [3] = SU-DIPG-XXV glioma cell viability, MIPE5.0 library, qHTS (AID 1347068; cut-off not given, nearly all actives have IC50 up to about 30 µM)
# [4] = sensitizers of A549 cells to miR-34 induction, primary screen, imaging, A549 dox-inducible miR-34, nuclei and caspase counts (AID 1347080;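 active means compounds whose cell count with miR-34 switched on is under 0.7 times the count with it off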); conditions: A549 miR-34 inducible, Hoechst nuclei count, 48 h
# [5] = survival rescue of mitochondrial mutant cells in low glucose, primary screen, MELAS cybrids, Rieske KO mouse fibroblasts, CellTiter-Glo (AID 1508586;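 active means mean z-score across replicates of 1.96 or higher in either the MELAS or the Rieske mutant cell line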;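 further: z relative to plate mean and SD of compound and empty wells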)
# [6] = ovarian cancer cell viability with rucaparib, profiling panel, oncology-focused library, rucaparib conditional (AID 1508598); conditions: patient-derived ovarian cancer cells, CellTiter-Glo viability, 144 h, stronger effect = lower value
# [7] = LFS_MB_P medulloblastoma growth inhibition, cell-based, chromothripsis tumors, cisplatin or BGB combos (AID 1671449; in the data active means inhibition above about 80%;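 further: cells exposed for 96 hours; 0% = vehicle DMSO and 100% = killing by high DMSO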); conditions: LFS_MB_P medulloblastoma cells
# [8] = HDN33 neuroblastoma growth inhibition, cell-based, chromothripsis tumors, cisplatin or BGB combos (AID 1671450; in the data active means inhibition above about 80%;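 further: cells exposed to compound for four days; 0% = vehicle DMSO and 100% = cell killing by high DMSO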); conditions: HDN33 neuroblastoma cells, stronger effect = higher value
# [9] = ICB984 medulloblastoma cell growth inhibition, synergistic combos for chromothripsis tumors, cisplatin or BGB combos (AID 1671451; call rule not given here;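 further: cells exposed for 96 hours before readout; 0% = vehicle DMSO and 100% = killing by high DMSO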); conditions: ICB984 medulloblastoma cells, drug combinations, stronger effect = higher value
# [10] = LFS_MB_1R medulloblastoma cell growth inhibition, synergistic combos for chromothripsis tumors, cisplatin or BGB combos (AID 1671452; in the data active means inhibition above about 80%;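 further: cells exposed for 96 hours before readout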); conditions: LFS_MB_1R medulloblastoma cells, stronger effect = higher value
# [11] = HTB85 osteosarcoma cell growth inhibition, synergistic combos for chromothripsis tumors, BGB or cisplatin IC20 combos (AID 1671453; in the data active means inhibition above about 80%;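 further: cells exposed for 96 hours before readout; 0% = vehicle DMSO and 100% = high DMSO killing control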); conditions: HTB85 osteosarcoma cells, drug combinations, stronger effect = higher value
# [12] = CRL2098 osteosarcoma cell growth inhibition, synergistic combos for chromothripsis tumors, BGB or cisplatin IC20 combos (AID 1671454; in the data active means inhibition above about 80%;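 further: cells exposed for 96 h before readout; 0% = vehicle DMSO and 100% = killing by high DMSO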); conditions: CRL2098 osteosarcoma cells, drug combinations, stronger effect = higher value
# [13] = HD-MB03 medulloblastoma cell growth inhibition, synergistic combos for chromothripsis tumors, BGB or cisplatin IC20 combos (AID 1671455; in the data active means inhibition above about 83%;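 further: 0% = vehicle DMSO and 100% = high DMSO as cytotoxic control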); conditions: HD-MB03 medulloblastoma cells, stronger effect = higher value
# [14] = UWB1.289 ovarian carcinoma cell growth inhibition, synergistic combos for chromothripsis tumors, BGB or cisplatin combos (AID 1671456; in the data active means inhibition above about 80%;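 further: cells exposed to compound for four days; 0% = vehicle DMSO and 100% = killing by high DMSO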); conditions: UWB1.289 ovarian carcinoma cells, stronger effect = higher value
# [15] = LFS_MB_2R medulloblastoma cell growth inhibition, synergistic combos for chromothripsis tumors, cisplatin combos (AID 1671457; in the data active means inhibition above about 80%;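 further: cells exposed to compound for four days before readout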); conditions: LFS_MB_2R medulloblastoma cells, stronger effect = higher value
# [16] = MDA-MB-436 breast carcinoma cell growth inhibition, synergistic combos for chromothripsis tumors, BGB or cisplatin combos (AID 1671458; call rule not given here;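 further: cells exposed for 96 hours; 0% = vehicle DMSO and 100% = killing by high DMSO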); conditions: MDA-MB-436 breast carcinoma growth inhibition, drug combinations, stronger effect = higher value
# [17] = UWB1.289_BRCA1 ovarian cancer growth, cell-based, BGB or cisplatin combinations (AID 1671459; in the data active means inhibition above about 80%); conditions: UWB1.289 BRCA1 ovarian carcinoma, drug combinations, stronger effect = higher value
# [18] = human astrocyte viability loss, single and combined drugs, cytotoxicity control for chromothriptic childhood tumor combination screen, cell-based, BGB or cisplatin IC20 combos (AID 1671460; in the data active means inhibition above about 80%;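 further: cells exposed to compounds for 96 hours before viability readout; 0% = vehicle and 100% = killing control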); conditions: Human astrocytes, drug combinations, stronger effect = higher value
# [19] = growth inhibition of BT084 medulloblastoma cells, cell-based, ICGC_MB145, cisplatin and BGB IC40 combos (AID 1671461; in the data active means inhibition above about 80%;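 further: cells exposed to drugs for 96 hours; 0% = vehicle DMSO and 100% = high DMSO full killing control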); conditions: drug combinations, stronger effect = higher value
# [20] = growth inhibition of RCMB18 medulloblastoma cells, cell-based, cisplatin and BGB IC40 combos (AID 1671462; in the data active means inhibition above about 80%;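 further: cells exposed to compound for four days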); conditions: stronger effect = higher value
# [21] = growth inhibition of CRL1545 osteosarcoma cells, cell-based, cisplatin and BGB IC20 combos (AID 1671464; in the data active means inhibition above about 80%;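 further: cells exposed to compound for 96 hours before readout; 0% = vehicle DMSO and 100% = high DMSO killing control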); conditions: stronger effect = higher value
# [22] = measured here: combination with BGB IC40, at 0.05 µM
# [23] = measured here: with BGB IC20 combination, at 0.5 µM
# [24] = measured here: with cisplatin IC20 combination, at 0.5 µM
# [25] = measured here: combination with cisplatin, at 0.5 µM
# [26] = measured here: combination with cisplatin, at 5 µM
smiles,measurement,setting,value
COc1ccc(-n2c(SCCCN3C(=O)c4cccc5cccc(c45)C3=O)nnc2-c2ccncc2)cc1,outcome,[1],inactive
same,outcome,[2],inactive
same,outcome,[3],inactive
same,fold change,"[4]; stronger effect = lower value, cell number ratio, induced over uninduced",0.884 (inactive)
same,fold change,[4]; measured here: relative caspase fold change +Dox/-Dox,0.42
same,cell count,"[4]; measured here: total cells with miR-34 induction, stronger effect = lower value",6580
same,cell count,[4]; measured here: total cells without miR-34 induction,7440
same,z-score,"[5]; MELAS cybrid survival, CellTiter-Glo 48 h, stronger effect = higher value",-0.376 (inactive)
same,z-score,"[5]; Rieske KO mouse fibroblast survival, CellTiter-Glo 72 h",1.13
same,viability,"[6]; at 0.000305 µM, OCI-C5x cells, with rucaparib 10 µM, 100% = cells with rucaparib alone",118% (inactive)
same,viability,"[6]; at 0.000305 µM, OCI-C5x cells, without rucaparib",116% (inactive)
same,viability,"[6]; at 0.000305 µM, OCI-P5x cells, with rucaparib 20 µM, 100% = cells with rucaparib alone",101% (inactive)
same,viability,"[6]; at 0.000305 µM, OCI-P5x cells, without rucaparib",100% (inactive)
same,viability,"[6]; at 0.00122 µM, OCI-C5x cells, with rucaparib 10 µM, 100% = cells with rucaparib alone",120% (inactive)
same,viability,"[6]; at 0.00122 µM, OCI-C5x cells, without rucaparib",121% (inactive)
same,viability,"[6]; at 0.00122 µM, OCI-P5x cells, with rucaparib 20 µM, 100% = cells with rucaparib alone",101% (inactive)
same,viability,"[6]; at 0.00122 µM, OCI-P5x cells, without rucaparib",99.9% (active)
same,viability,"[6]; at 0.00488 µM, OCI-C5x cells, with rucaparib 10 µM, 100% = cells with rucaparib alone",117% (inactive)
same,viability,"[6]; at 0.00488 µM, OCI-C5x cells, without rucaparib",117% (inactive)
same,viability,"[6]; at 0.00488 µM, OCI-P5x cells, with rucaparib 20 µM, 100% = cells with rucaparib alone",94.7% (active)
same,viability,"[6]; at 0.00488 µM, OCI-P5x cells, without rucaparib",104% (inactive)
same,viability,"[6]; at 0.0195 µM, OCI-C5x cells, with rucaparib 10 µM, 100% = cells with rucaparib alone",125% (inactive)
same,viability,"[6]; at 0.0195 µM, OCI-C5x cells, without rucaparib",121% (inactive)
same,viability,"[6]; at 0.0195 µM, OCI-P5x cells, with rucaparib 20 µM, 100% = cells with rucaparib alone",102% (inactive)
same,viability,"[6]; at 0.0195 µM, OCI-P5x cells, without rucaparib",101% (inactive)
same,viability,"[6]; at 0.0781 µM, OCI-C5x cells, with rucaparib 10 µM, 100% = cells with rucaparib alone",125% (inactive)
same,viability,"[6]; at 0.0781 µM, OCI-C5x cells, without rucaparib",118% (inactive)
same,viability,"[6]; at 0.0781 µM, OCI-P5x cells, with rucaparib 20 µM, 100% = cells with rucaparib alone",95.3% (active)
same,viability,"[6]; at 0.0781 µM, OCI-P5x cells, without rucaparib",98.1% (active)
same,viability,"[6]; at 0.313 µM, OCI-C5x cells, with rucaparib 10 µM, 100% = cells with rucaparib alone",138% (inactive)
same,viability,"[6]; at 0.313 µM, OCI-C5x cells, without rucaparib",130% (inactive)
same,viability,"[6]; at 0.313 µM, OCI-P5x cells, with rucaparib 20 µM, 100% = cells with rucaparib alone",95.5% (active)
same,viability,"[6]; at 0.313 µM, OCI-P5x cells, without rucaparib",77.9% (active)
same,viability,"[6]; at 1.25 µM, OCI-C5x cells, with rucaparib 10 µM, 100% = cells with rucaparib alone",129% (inactive)
same,viability,"[6]; at 1.25 µM, OCI-C5x cells, without rucaparib",128% (inactive)
same,viability,"[6]; at 1.25 µM, OCI-P5x cells, with rucaparib 20 µM, 100% = cells with rucaparib alone",89.8% (active)
same,viability,"[6]; at 1.25 µM, OCI-P5x cells, without rucaparib",77.7% (active)
same,viability,"[6]; at 5 µM, OCI-C5x cells, with rucaparib 10 µM, 100% = cells with rucaparib alone",113% (inactive)
same,viability,"[6]; at 5 µM, OCI-C5x cells, without rucaparib",123% (inactive)
same,viability,"[6]; at 5 µM, OCI-P5x cells, with rucaparib 20 µM, 100% = cells with rucaparib alone",98.5% (active)
same,viability,"[6]; at 5 µM, OCI-P5x cells, without rucaparib",86.5% (active)
same,inhibition,"[7]; at 0.5 µM, stronger effect = higher value",9.82% (inactive)
same,inhibition,"[7]; measured here: combination with BGB IC20, at 0.005 µM",9.58%
same,inhibition,"[7]; measured here: combination with BGB IC40, at 0.005 µM",-35.2%
same,inhibition,[7]; [22],-11%
same,inhibition,"[7]; measured here: combination with cisplatin, at 0.5 µM, stronger effect = higher value",82.2%
same,inhibition,"[7]; measured here: combination with cisplatin, at 5 µM, stronger effect = higher value",-43.7%
same,inhibition,"[8]; BGB combo, at 5 µM",-3.81%
same,inhibition,[8]; at 0.5 µM,4% (inactive)
same,inhibition,"[8]; cisplatin combo, at 5 µM",14.9%
same,inhibition,[8]; [23],-3.11%
same,inhibition,[8]; [24],10.7%
same,inhibition,"[8]; single agent, at 5 µM",26.4%
same,inhibition,"[9]; BGB IC20 combo, at 0.005 µM",-14.7%
same,inhibition,"[9]; BGB IC40 combo, at 0.005 µM",-33.9%
same,inhibition,"[9]; BGB IC40 combo, at 0.05 µM",-28.6%
same,inhibition,[9]; at 0.5 µM,-17.9% (inactive)
same,inhibition,"[9]; cisplatin combo, at 0.05 µM",-33.7%
same,inhibition,"[9]; cisplatin combo, at 0.5 µM",-25.4%
same,inhibition,"[9]; cisplatin combo, at 5 µM",-32.6%
same,inhibition,"[9]; measured here: 5 uM single agent, at 5 µM",-15.5%
same,inhibition,[10]; at 0.5 µM,-13.2% (inactive)
same,inhibition,[10]; [22],-35.9%
same,inhibition,[10]; [25],-19.9%
same,inhibition,[10]; [26],-31.3%
same,inhibition,[11]; at 0.5 µM,-0.55% (inactive)
same,inhibition,"[11]; measured here: with BGB IC20, at 0.5 µM",6.74%
same,inhibition,"[11]; measured here: with BGB IC20, at 5 µM",0.541%
same,inhibition,"[11]; measured here: with cisplatin IC20, at 0.5 µM",-17.9%
same,inhibition,"[11]; measured here: with cisplatin IC20, at 5 µM",-0.549%
same,inhibition,"[11]; single agent, at 5 µM",19.7%
same,inhibition,[12]; at 0.5 µM,-27.6% (inactive)
same,inhibition,"[12]; measured here: combination with BGB at IC20, at 0.5 µM",-23.3%
same,inhibition,"[12]; measured here: combination with cisplatin at IC20, at 0.5 µM",-22.2%
same,inhibition,[13]; at 0.5 µM,-0.19% (inactive)
same,inhibition,"[13]; measured here: combo with BGB at IC20, at 0.5 µM",-1.2%
same,inhibition,"[13]; measured here: combo with cisplatin at IC20, at 0.5 µM",6.56%
same,inhibition,[14]; at 0.5 µM,1.01% (inactive)
same,inhibition,"[14]; measured here: inhibition with BGB combination, at 0.05 µM",-4.64%
same,inhibition,"[14]; measured here: inhibition with cisplatin combination, at 0.05 µM",-4.19%
same,inhibition,[15]; at 0.5 µM,-15% (inactive)
same,inhibition,[15]; [25],-8.95%
same,inhibition,[15]; [26],-20.5%
same,inhibition,[16]; at 0.5 µM,-5.31% (inactive)
same,inhibition,"[16]; measured here: BGB combination, at 0.5 µM",-12%
same,inhibition,"[16]; measured here: BGB combination, at 5 µM",-10.9%
same,inhibition,"[16]; measured here: cisplatin combination, at 0.5 µM",-2.01%
same,inhibition,"[16]; measured here: cisplatin combination, at 5 µM",-2.78%
same,inhibition,"[17]; BGB combination, concentration series, at 5 µM",7.08%
same,inhibition,[17]; at 0.5 µM,1.18% (inactive)
same,inhibition,"[17]; cisplatin combination, concentration series, at 5 µM",13.2%
same,inhibition,[18]; at 0.5 µM,16% (inactive)
same,inhibition,"[18]; measured here: combo with BGB IC20, at 0.5 µM",24.6%
same,inhibition,"[18]; measured here: combo with cisplatin IC20, at 0.5 µM",15.9%
same,inhibition,[19]; at 0.5 µM,3.66% (inactive)
same,inhibition,"[19]; cisplatin combination, at 0.5 µM",8.14%
same,inhibition,"[19]; cisplatin combination, at 5 µM",-2.96%
same,inhibition,"[19]; measured here: BGB IC40 combination 0.05 uM, at 0.05 µM",15.7%
same,inhibition,"[19]; single agent, at 5 µM",-22%
same,inhibition,[20]; at 0.5 µM,-7.05% (inactive)
same,inhibition,"[20]; cisplatin combo, at 5 µM",17.7%
same,inhibition,"[20]; measured here: BGB IC40 combination, at 0.05 µM",-27.1%
same,inhibition,[20]; [25],26.9%
same,inhibition,"[20]; single agent, at 5 µM",-22.4%
same,inhibition,[21]; at 0.5 µM,-5.28% (inactive)
same,inhibition,[21]; [23],-6.44%
same,inhibition,[21]; [24],-4.7%
same,inhibition,"[21]; single agent, at 0.05 µM",-13.5%
same,inhibition,"[21]; single agent, at 5 µM",7.92%
